# According to PubChem BioAssay (NCI):
# Several values for one entry are separate records, joined by “and”; a condition that tells them apart may be missing. Identical values can stand only once. This is part of a sample that, as a whole, favours compounds with a hit. Of some 83,000 tested, about 20% had one in any assay.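 Results are percent growth after 48 hours of single-concentration exposure. 100 means growth as in untreated cells, lower positive values show inhibition; negative values down to -100 show cell death.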 Activity calls are given as the source filed them. The calls were made as follows: active = growth percent below 10; inactive = the rest.
# System: MDA-MB-468 breast
# Experiment: NCI-60 one-dose screen, 48 h (100 = growth as untreated, 0 = no growth, -100 = all killed)
# Conditions: 10 µM unless noted
row,Structure (SMILES),growth
1,O=[N+]([O-])c1ccc(N=Nc2ccc(O)c3ccccc23)cc1,26.7% (inactive)
2,COc1cc(/C=C\C(C)=N\Nc2ccccc2)ccc1O,49% (inactive)
3,c1ccc(CO[C@H]2CO[C@H]3[C@@H]2OC[C@@H]3Oc2ccc(Nc3ncnc4ccsc34)cc2)cc1,51.5% (inactive)
4,COc1cccc(Cn2c(-c3nonc3NC(C)=O)nc3ccccc32)c1,-7.42% (active)
5,COc1cc(OC)cc(C(=O)Nc2sc3c(c2C(N)=O)CCC(=O)C3)c1,37.1% (inactive)
6,COc1ccc2c(=O)cc(-c3ccccc3)[nH]c2c1,7.37% (active) and -4.48% (active)
7,CNC(=O)c1cn2c3c(c(N4CCN(C)CC4)c(F)cc3c1=O)OC[C@@H]2C,97.7% (inactive)
8,O=c1cc(CSc2nnc(-c3ccccc3)n2-c2ccc(F)cc2)c2ccc3ccccc3c2o1,93.2% (inactive)
9,COc1cc(CC(=O)c2ccc(O)c(OC)c2)ccc1O,101% (inactive)
10,Cc1ccc(S(=O)(=O)N(c2ccc(Cl)cc2)c2ccc(Br)cc2C(=O)O)cc1,95.9% (inactive)
11,COc1cc(-c2ccc3c(c2)NC(=O)/C3=C\c2ccc[nH]2)ccc1O,16.6% (inactive)
12,CCCCCCCCCCCCSC1=CC(=O)C=CC1=O,82.8% (inactive)
13,O=C1c2ccccc2-c2nnc(-c3ccc(Br)cc3)cc21,20.3% (inactive)
14,COC(=O)OC1C(O[C@H]2C[C@H]3[C@@H]4CC=C5C[C@@H](O)CC[C@]5(C)[C@H]4CC[C@]3(C)[C@H]2[C@H](C)C(=O)CCC(C)C)OCC(O)C1OC1OCC(O)C(O)C1OC(=O)c1ccc(OC)cc1 (some centres not stated),-22.8% (active)
15,COc1ccc2c(c1)OC(N)=C(C#N)C2c1cc(OC)c(OC)c(OC)c1 (configuration not stated),-20.9% (active)
16,NC1=CC(=O)C(=O)c2cccnc21,81.3% (inactive)
17,CCCCC[C@H]1C/C=C2/C(=O)C(Cl)=C[C@@H]2C/C=C\CCCC(=O)O1,-26.7% (active)
18,C=CCn1c(C)nc2ccc(Nc3nc(Nc4ccc5nc(C)n(CC=C)c5c4)c4ccccc4n3)cc21,-92.8% (active)
19,Nc1nnc2cc(F)ccc2n1,122% (inactive)
20,CC(=O)O[C@@H]1CCN2C(=O)N(C)c3ccccc3[C@@H]2C1,126% (inactive)
21,O=C(Cn1cc(CSc2nc3ccccc3o2)nn1)Nc1ccc([N+](=O)[O-])cc1,98.7% (inactive)
22,CC(C)[C@@]12C[C@@H](OC(=O)C3CO3)[C@@](C)(O1)[C@@H]1CC[C@@H](C)[C@H]1[C@@H]2OC(=O)/C=C/c1ccccc1 (some centres not stated),95.4% (inactive)
23,CCN1/C(=C/C(C)=C/c2sc3ccc4ccccc4c3[n+]2CC)Sc2ccc3ccccc3c21,-87.4% (active)
24,CNC(=O)c1c(NC(=O)c2ccccc2C(F)(F)F)sc2c1CCC(=O)C2,25.1% (inactive)
25,COc1cccc2c1c1nc3cc(C)c(C)cc3nc1n2CCN(C)C,-8.02% (active)
26,O=C(/C=C/c1cn(-c2ccccc2)nc1-c1ccc(Cl)cc1)c1cc2ccccc2oc1=O,64.6% (inactive)
27,Fc1ccc(N/N=C/c2ccc(-n3cccn3)cc2)cc1,121% (inactive)
